High-throughput results (PubChem)
Hits are enriched below; roughly 3.7% of the tested compounds scored in any of these assays.
tim23-1 inh – growth inhibitors of tim23-1 mutant yeast, primary screen, luminescence, uHTS; S. cerevisiae tim23-1 growth, BacTiter-Glo luminescence, 24 h; inhibition, % at 20 µM; hit rate 1.3% among 330,000;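 active = growth inhibition of the mutant yeast at or above 50%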;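 also: temperature-sensitive mutant grown at 25 °C; plate controls were DMSO-treated mutant yeast for no effect and medium wells lacking yeast for full effect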
Rce1 inhib – yeast Rce1p protease inhibitors, primary screen, biochemical, fluorescence, cell-free homogeneous; CAAX prenyl protease 2 (Saccharomyces cerevisiae (strain ATCC 204508 / S288c)), Q03530; yeast membranes, quenched prenylated peptide cleavage fluorescence; calls only; hit rate 0.27% among 290,000; AID 2563, 2010;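 active = fall in fluorescence gain of 50% or more versus controls, with final raw signal at or below 3038400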;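 also: plate controls were neutral control wells for no effect and wells lacking membranes for full effect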
Target sequence (Q03530 whole entry, looked up): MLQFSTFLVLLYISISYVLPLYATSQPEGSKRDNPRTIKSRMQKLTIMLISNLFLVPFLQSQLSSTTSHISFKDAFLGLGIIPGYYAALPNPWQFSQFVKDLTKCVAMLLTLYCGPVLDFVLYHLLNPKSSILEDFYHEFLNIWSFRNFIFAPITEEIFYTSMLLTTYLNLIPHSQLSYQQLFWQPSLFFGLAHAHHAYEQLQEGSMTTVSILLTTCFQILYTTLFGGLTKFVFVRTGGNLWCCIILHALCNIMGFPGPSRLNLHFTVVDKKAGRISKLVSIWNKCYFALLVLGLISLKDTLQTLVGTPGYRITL
TIM10 inh – growth inhibitors of isogenic TIM10 control yeast, primary screen, counter-screen for tim10-1 yeast inhibitor project, luminescence, uHTS; S. cerevisiae TIM10 strain growth, BacTiter-Glo luminescence, 24 h; hit rate 1.4% among 330,000; inhibition, % at 10 µM;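 active = inhibition of 40% or more at the single tested concentration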;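 also: wild-type TIM10 isogenic control strain grown at permissive 25 °C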
PfHsp90 set2 – growth inhibition of PfHsp90-expressing yeast, primary screen, antimalarial PfHsp90 inhibitor project, S. cerevisiae, BacTiter-Glo luminescence, single point, set 2 | hit rate 0.32% among 310,000 | inhibition, % at 9.4 µM | BacTiter-Glo ATP, 48 h; yeast lacking PDR1 and PDR3 efflux regulators;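 active = every replicate shows inhibition above about 80%, whatever the replicate mean, limit read from the data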;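 also: 0% = DMSO neutral controls and 100% = 20 µM radicicol positive controls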
tim10-1 inh – growth inhibitors of tim10-1 mutant yeast, primary screen, luminescence, uHTS; S. cerevisiae tim10-1 ts strain growth, BacTiter-Glo, 24 h; inhibition, % at 20 µM; hit rate 2.2% among 330,000; AID 463190, 2010;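 active = inhibition of at least 40%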;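 also: mutant grown at 25 °C; 0% = DMSO wells with yeast and 100% = wells holding no yeast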
Numbers without * were called inactive; i = inactive; x = no result shown; + = active, no number.

SMILES	tim23-1 inh	Rce1 inhib	TIM10 inh	PfHsp90 set2	tim10-1 inh
CCC1C/C(=C\c2cccnc2)C(=O)/C(=C/c2cccnc2)C1 (configuration not stated)	x	x	x	100*	x
COC(=O)C1=CNC=C(C(=O)OC)C1c1cccc2ccccc12	21	+	17	3	15
CC1(C)NC(=O)N(CC(=O)O)C1=O	-1	i	-28	13	19
COc1ccc2[nH]c(C(=O)O)c(NC(=O)c3ccccc3[N+](=O)[O-])c2c1	11	i	24	-3	-5
COc1ccc(Cl)cc1C(Nc1cccnc1)c1ccc2cccnc2c1O (configuration not stated)	24	i	3	104*	26
CC1(C)CC(=O)C(CC2=C(O)CC(C)(C)CC2=O)=C(O)C1	18	i	7	5	12
COc1cc2cc(C(=O)O)[nH]c2c(OC)c1OC	-1	+	3	11	-5
CC(C)(C)c1csc(NC(=O)c2cccnc2Cl)n1	25	i	-5	16	14
CCCCNC(=O)C1CCCN1C(=O)Nc1ccccc1 (configuration not stated)	3	i	3	-18	0
Oc1ccc(N=Nc2ccc3ccccc3c2)cc1	-16	i	6	108*	-62
CCC(=O)OCOc1ccc(/C=C2/CCC(CN(C)C)C2=O)cc1 (configuration not stated)	x	x	x	143*	x
OCCOCCn1c(C2CCCN2c2nc(-c3ccc(F)cc3)cs2)nc2cc(Cl)c(Cl)cc21 (configuration not stated)	-4	i	0	110*	1
c1ccc(-c2ccc(-c3cn4c(n3)CCC4)cc2)cc1	41	+	-119	-28	-20
CCN1/C(=C/c2ccc3cc(C)cc(C)c3[n+]2CC)Sc2cc(C)ccc21	x	x	x	102*	x
O=S(=O)(Nc1cccc2ccccc12)N1CCCC1	22	+	11	3	5
CCOP(=O)(c1ccccc1)c1nc(-c2ccccc2Cl)oc1N1CCCCC1 (configuration not stated)	32	+	22	x	39
CCOc1ccc(S(=O)(=O)Nc2cc(OC)c(OC)cc2C(=O)O)cc1	8	+	-14	x	14
NS(=O)(=O)c1ccc(NNC(=O)c2ccccc2C(=O)O)cc1	0	i	12	20	2
O=C(N/C(=C/c1ccco1)C(=O)N1CCCC1)c1cccs1	5	i	3	-26	15
Cc1ccccc1-c1nc(CS(=O)(=O)CC(=O)N2CCN(C)CC2)c(C)o1	4	i	8	-13	8
COc1ccc(C)cc1NC(=O)CN1CCCN(S(=O)(=O)c2ccc(Br)cc2)CC1	22	i	-29	26	-110
CCC(C)NC(=O)c1cc2c(=O)n3cccc(C)c3nc2s1 (configuration not stated)	27	+	8	9	15
O=[N+]([O-])c1cc(-n2cnnn2)ccc1N1CCC(Cc2ccccc2)CC1	29	i	19	104*	-6
Cc1ccc(OCC(=O)N2CCc3ccccc3C2)c([N+](=O)[O-])n1	0	i	-12	-13	-3
COc1cc(NC(=O)C/C(C)=N/NC(=O)c2cccc(O)c2)c(OC)cc1Cl	18	+	8	-4	11
SMILES	tim23-1 inh	Rce1 inhib	TIM10 inh	PfHsp90 set2	tim10-1 inh
CC(=O)c1c(O)cc(O)c(C(C)=O)c1O	20	+	9	8	20
CCOc1ccc(/C=C2\CCC(C3CCCC3)C2=O)cc1 (configuration not stated)	9	i	8	26	7
CCC(=O)OC1(C)C(=O)C2=COC(c3ccc(OC)cc3)=CC2=C(Br)C1=O (configuration not stated)	13	i	-6	113*	-10
CCN1/C(=C\c2ccc3cc(C)ccc3[n+]2CC)Sc2cc(C)c(C)cc21	x	i	x	94*	x
COc1ccc(CN2CCCCC2C(=O)Nc2ccc(OC)c(OCC(C)C)c2)cc1OC (configuration not stated)	19	+	22	3	21
COC(=O)c1ccc(NC(=O)CCN2C(=O)NC(C)(C)C2=O)cc1	5	x	1	-21	-9
CC(C)N1C(=O)/C(=C\c2nc3ccccc3c(=O)[nH]2)c2ccccc21	x	i	x	98*	x
CC1CC(C)(C)NC(=S)N1CCC(=O)NCc1ccc(Cl)cc1 (configuration not stated)	10	i	4	27	7
CCOC(=O)C1CCN(S(=O)(=O)c2c(C)[nH]c(C)c2C(=O)N2CCCCC2)CC1	-4	i	15	-9	-3
C=CCn1cc(-c2ccccc2)cc(C#N)c1=O	-8	+	-28	11	6
COc1cccc(/C=C/C(=O)Nc2ccccc2N2CCOCC2)c1	30	i	-14	34	28
N=C1C(c2nc3ccccc3c(=O)[nH]2)=C(O)CN1CCO	42	i	1	-16	22
O=C(NCCCn1ccnc1)c1cccc(S(=O)(=O)NCc2ccccc2)c1	5	i	8	0	0
CC(Oc1ccccc1)c1ccn[nH]1 (configuration not stated)	9	i	0	20	9
O=C(Cn1c2ccccc2c(=O)c2ccccc21)Nc1ccccc1F	2	+	-13	-8	20
O=C(C=Cc1cccc(O)c1)c1ccccc1O	x	x	x	104*	x
COc1ccc([C@H]2CC(=O)C=C(c3ccc4c(c3)sc3ccccc34)C2)cc1	-1	x	-4	-4	4
CCCn1nnnc1NCc1ccc(Cl)cc1Cl	16	i	2	x	18
N#CC(c1ccccc1)c1cnccn1 (configuration not stated)	2	i	-10	-8	-9
CCOC1=CC(=O)N(Cc2ccccc2)C1	10	i	13	3	-5
COc1ccc(C2=CC3=C(Br)C(=O)C(C)(O)C(=O)C3=CO2)cc1 (configuration not stated)	34	i	16	107*	24
Cc1cc(C)c(NC(=O)CSc2nnc(-c3ccncc3)n2Cc2ccco2)c(Cl)c1	-2	i	6	x	3
Cc1cc(C)n(S(=O)(=O)c2ccc(Cl)c(Cl)c2Cl)n1	19	i	24	x	32
